Columns and labels:
Type in all cases: functional
[1] = biological target: Solute carrier family 2, facilitated glucose transporter member 1 (Homo sapiens) (UniProt P11166); assay: ST_JUDE_LEISH: Cytotoxicity at 2uM final concentration against transgenic Leishmania Mexicana promastigotes LmGLUT1 that are glucose transport deficient and complemented with the human glucose transporter GLUT1. Activity is measured by DNA content using SYBR green in vitro
[2] = biological target: Hexose transporter 1 (Plasmodium falciparum) (UniProt O97467); assay: ST_JUDE_LEISH: Cytotoxicity at 2uM final concentration against transgenic Leishmania Mexicana promastigotes LmPfHT that are glucose transport deficient and complemented with the Plasmodium falciparum hexose transporter. Activity is measured by DNA content using SYBR green in vitro
[3] = biological target: Glucose transporter (Leishmania mexicana) (UniProt O61059); assay: ST_JUDE_LEISH: Cytotoxicity at 2uM final concentration against transgenic Leishmania Mexicana promastigotes LmGT2 that are glucose transport deficient and complemented with the L. Mexicana glucose transporter 2. Activity is measured by DNA content using SYBR green in vitro

Solute carrier family 2, facilitated glucose transporter member 1 (Homo sapiens), sequence (P11166 whole entry): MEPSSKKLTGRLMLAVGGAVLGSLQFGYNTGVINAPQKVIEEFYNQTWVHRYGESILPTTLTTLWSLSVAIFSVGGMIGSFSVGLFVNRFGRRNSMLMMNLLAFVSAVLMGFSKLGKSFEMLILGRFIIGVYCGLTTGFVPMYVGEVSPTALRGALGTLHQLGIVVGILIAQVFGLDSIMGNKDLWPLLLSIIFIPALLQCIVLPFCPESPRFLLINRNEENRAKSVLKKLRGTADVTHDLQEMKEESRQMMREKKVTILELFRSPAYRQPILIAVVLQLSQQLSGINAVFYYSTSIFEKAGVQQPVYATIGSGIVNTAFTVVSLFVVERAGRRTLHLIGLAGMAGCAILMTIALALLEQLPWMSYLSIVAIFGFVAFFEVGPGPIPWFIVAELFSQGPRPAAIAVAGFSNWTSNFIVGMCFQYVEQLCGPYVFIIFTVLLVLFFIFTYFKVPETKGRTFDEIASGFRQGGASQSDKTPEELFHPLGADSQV

## CC(=O)Nc1ncc(C(=O)Nc2cccc(-c3cccc(-c4nc5ccccc5[nH]4)c3)c2)s1
[1]
  inhibition: 1.58%
[2]
  inhibition: 1.44%
[3]
  inhibition: 6.64%

## CCOc1cc(C(=O)NCC2CCN(CC3CCCCC3)CC2)ccc1-c1nc2cc(Cl)ccc2[nH]1
[1]
  inhibition: 0.56%
[2]
  inhibition: 1.54%
[3]
  inhibition: 1.19%

## CCc1c(CCNCCc2cccc(CCNCCc3ccc(OC)c(OC)c3CC)c2)ccc(OC)c1OC
[1]
  inhibition: 2.06%
[2]
  inhibition: -1.49%
[3]
  inhibition: 0.27%

## O=S(=O)(NCCN1CCCC1)c1ccc(-c2ccc(CNCc3ccccc3)cc2)cc1
[1]
  inhibition: 2.85%
[2]
  inhibition: 1.2%
[3]
  inhibition: -0.93%

## Cc1nnsc1C(=O)Nc1cccc(-c2csc(-c3nc4ccccc4[nH]3)c2)c1
[1]
  inhibition: 2.53%
[2]
  inhibition: 3.19%
[3]
  inhibition: 1.45%

## CCn1c(SCc2ccccc2)nc2c1c(=O)[nH]c(=O)n2C
[1]
  inhibition: -0.07%
[2]
  inhibition: -0.05%
[3]
  inhibition: -1.06%

## CN1CCC(NCc2ccc(-c3ccc(Cl)cc3)cc2)CC1
[1]
  inhibition: 5.65%
[2]
  inhibition: 8.78%
[3]
  inhibition: 4.44%

## COc1cc(CN2CCC(N3CCc4cc(NC(=O)c5cc(C)on5)ccc43)C2)ccc1F (centres undefined)
[1]
  inhibition: 2.18%
[2]
  inhibition: 2.25%
[3]
  inhibition: 3.34%

## N#CN1CC[C@@H](OC(=O)N[C@@H]2C[C@H]2c2ccccc2)C1
[1]
  inhibition: 8.37%
[2]
  inhibition: 7.38%
[3]
  inhibition: 4.43%

## CCCCC(CC)CN1C(=O)C(c2ccccc2)(c2ccccc2)N=C1N (centres undefined)
[1]
  inhibition: -0.17%
[2]
  inhibition: 0.02%
[3]
  inhibition: 2.42%

## O=C(Nc1ccc(OC(F)(F)F)cc1)NC1CCN(c2ccnc3ccccc23)C1 (centres undefined)
[1]
  inhibition: 3.08%
[2]
  inhibition: 2.41%
[3]
  inhibition: 3.12%

## CCCCCC(C)C(C)c1cc(O)c2c(c1)OC(C)(C)CC2(O)c1ccnn1C (centres undefined)
[1]
  inhibition: 3.29%
[2]
  inhibition: 3.23%
[3]
  inhibition: 3.24%

## O=C(NCCc1cccc(F)c1)c1ccc(N2CCN(c3ccncc3)CC2)cn1
[1]
  inhibition: 8.21%
[2]
  inhibition: 4.37%
[3]
  inhibition: 6.9%
